Results filed as inconclusive are left out. Active and inactive are the calls of the source. Unless noted, calls come from the whole dose curve; as a rule, active = well fitted curve in the direction sought with a large enough effect in the repeat runs; inconclusive = weak or mixed curves; inactive = no such curve, though single readings can be large; an effect the other way counts as inactive or inconclusive.
Assays:
[1] = qHTS assay to identify small molecule agonists of the peroxisome proliferator-activated receptor delta (PPARd) signaling pathway - cell viability counter screen (AID 743211); note: nearly all actives have a fitted effect of over 55% in size
Procedure, shortened: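 HEK293H PPARd-bla, 3000 cells/well; 5 h preincubation 37C/5% CO2; cpd in DMSO, 17 h 37C; B/G FRET substrate 2 h RT; CellTiter-Glo 30 min RT, luminescence.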

[2] = qHTS assay to identify small molecule agonists of the farnesoid-X-receptor (FXR) signaling pathway - cell viability counter screen (AID 743218); note: nearly all actives have a fitted effect of over 45% in size
Procedure, shortened: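 Viability of FXR-bla HEK 293T cells is measured by ATP-based CellTiter-Glo luminescence following 16 h compound treatment at 37 C and a prior 2 h room-temperature beta-lactamase substrate step.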

[3] = qHTS assay to identify small molecule antagonists of the farnesoid-X-receptor (FXR) signaling pathway - cell viability counter screen (AID 743221; active = well fitted cell-killing curve with a large enough effect in the repeat runs, not every such curve was filed as active; note: nearly all actives have a fitted effect of over 50% in size)
Procedure, shortened: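 Luminescence from CellTiter-Glo measures cytotoxicity in GeneBLAzer FXR-UAS-bla HEK 293T cells. Cells were exposed to compounds with 50 uM chenodeoxycholic acid (final) for 16 h at 37 C, in wells also used for the reporter readout.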

[4] = molecular target: Vitamin D3 receptor (Homo sapiens) (UniProt P11473); experiment: qHTS assay to identify small molecule agonists of the vitamin D receptor (VDR) signaling pathway (AID 743222; calls by dose curve)
Vitamin D3 receptor (Homo sapiens), sequence (P11473 whole entry, looked up): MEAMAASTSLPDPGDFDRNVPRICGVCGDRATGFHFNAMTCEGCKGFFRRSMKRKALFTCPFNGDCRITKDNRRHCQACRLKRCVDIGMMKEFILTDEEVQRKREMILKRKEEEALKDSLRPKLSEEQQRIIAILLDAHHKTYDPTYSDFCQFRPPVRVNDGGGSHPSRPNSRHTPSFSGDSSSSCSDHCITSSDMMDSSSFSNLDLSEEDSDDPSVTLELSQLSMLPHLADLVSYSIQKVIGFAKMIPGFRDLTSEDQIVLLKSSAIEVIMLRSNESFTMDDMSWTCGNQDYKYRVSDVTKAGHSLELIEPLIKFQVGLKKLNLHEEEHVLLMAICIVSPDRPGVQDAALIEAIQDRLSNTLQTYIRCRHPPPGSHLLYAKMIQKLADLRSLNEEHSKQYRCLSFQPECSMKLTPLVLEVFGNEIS
Procedure, shortened: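 Fluorescence from cleaved LiveBLAzer B/G FRET substrate served as readout. VDR-bla cells had been treated 16 h at 37C with test compounds in DMSO, following a 4 h settling period, and substrate was loaded for 2 h at RT.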

[5] = molecular target: Vitamin D3 receptor (Homo sapiens) (UniProt P11473); experiment: qHTS assay to identify small molecule antagonists of the vitamin D receptor (VDR) signaling pathway (AID 743223; active = well fitted inhibition curve with a large enough effect in the signal ratio in the repeat runs, not every such curve was filed as active; the % refers to the signal ratio)
Procedure, shortened: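 Antagonist mode uses 1alpha,25-dihydroxyvitamin D3 at 3 nM final as stimulus. VDR-bla cells receive compounds in DMSO, incubate 16 h at 37C, then a beta-lactamase FRET substrate for 2 h at room temperature before fluorescence measurement.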

[6] = qHTS assay to identify small molecule agonists of the vitamin D receptor (VDR) signaling pathway - cell viability counter screen (AID 743224); note: series mostly up to about 63 µM; nearly all actives have a fitted effect of over 50% in size
Procedure, shortened: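 Compounds were pin-transferred onto VDR-bla cells plated 4 h earlier; following 16 h incubation at 37C, cell viability was quantified by CellTiter-Glo luminescence after 30 min at room temperature.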

[7] = qHTS assay to identify small molecule antagonists of the vitamin D receptor (VDR) signaling pathway - cell viability counter screen (AID 743225); note: nearly all actives have a fitted effect of over 50% in size
Procedure, shortened: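 Read-out: CellTiter-Glo luminescence measured 30 min after reagent addition at room temperature. Cells were VDR-bla HEK 293T exposed 16 h at 37C, 5% CO2, to compound with 3 nM final calcitriol agonist.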

[8] = qHTS assay to identify small molecule agonists of the NFkB signaling pathway (AID 1159509; active = well fitted curve in the direction sought with a large enough effect in the signal ratio in the repeat runs, not every such curve was filed as active; the % refers to the signal ratio; note: series mostly up to about 61 µM)
Procedure, shortened: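 Readout: FRET fluorescence, 405 nm excitation, 460/530 nm emission; beta-lactamase expression disrupts FRET. Cells: ME-180 stably carrying NF-kB-driven bla reporter. Compound exposure 5 hr, 37 C, 5% CO2.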

[9] = qHTS assay to identify small molecule agonists of the NFkB signaling pathway - cell viability counter screen (AID 1159515; calls by dose curve; note: series mostly up to about 61 µM; nearly all actives have a fitted effect of over 55% in size)
Procedure, shortened: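 Parallel cytotoxicity counter screen in ME-180 cells carrying an NFkB-response-element beta-lactamase reporter, 2,000 cells/well. Compound exposure lasted 5 hr at 37 C, 5% CO2. Cell viability was quantified by CellTiter-Glo luminescence.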

[10] = qHTS assay to identify small molecule agonists of the endoplasmic reticulum stress response signaling pathway (AID 1159516; active = well fitted activation curve with a large enough effect in the signal ratio in the repeat runs, not every such curve was filed as active; the % refers to the signal ratio)
Procedure, shortened: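 Using a HeLa line with an ESRE-driven beta-lactamase gene, agonist activity was measured by FRET substrate fluorescence (460 and 530 nm emission) after cells were treated with compounds for 5 hr at 37 C and 5% CO2.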

[11] = qHTS assay to identify small molecule agonists of the endoplasmic reticulum stress response signaling pathway - cell viability counter screen (AID 1159517; calls by dose curve;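 note: HeLa cells carrying an ER stress response element beta-lactamase reporter; series mostly up to about 61 µM; nearly all actives have a fitted effect of over 50% in size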)
Procedure, shortened: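 Steps: seed 1,500 ESRE-bla HeLa cells per well; incubate overnight at 37 C, 5% CO2; add compounds in DMSO for 5 hr; run FRET substrate 2 hr RT; add CellTiter-Glo, wait 30 min, read luminescence.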

[12] = qHTS assay to identify small molecule antagonists of the retinoid-related orphan receptor gamma (ROR-gamma) signaling pathway - cell viability counter screen (AID 1159520); note: nearly all actives have a fitted effect of over 50% in size
Procedure, shortened: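 Tet-on ROR gamma CHO cells were given compounds for 2 hr, then doxycycline hyclate at 1 uM final, and incubated 16 hr at 37 C. Viability was measured as ATP content by CellTiter-Glo luminescence.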

[13] = molecular target: Nuclear receptor ROR-gamma (Homo sapiens) (UniProt P51449); experiment: qHTS assay to identify small molecule antagonists of the retinoid-related orphan receptor gamma (ROR-gamma) signaling pathway (AID 1159521)
Procedure, shortened: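 CHO Tet-on RORγ, RORE-luc reporter. Cpd 2 h pre-incubation, then dox hyclate 1 uM final, 16 h, 37 C/5% CO2. ONE-Glo luminescence; decrease = antagonist.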

[14] = qHTS assay to identify small molecule agonists of the AP-1 signaling pathway - cell viability counter screen (AID 1159525; calls by dose curve; note: nearly all actives have a fitted effect of over 55% in size)
Procedure, shortened: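 Same-well cytotoxicity counter screen of the Tox21 10K library in ME-180 cells. The readout is ATP-dependent luminescence after 5 h compound treatment. Data are normalised to DMSO and tetra n-octyl ammonium bromide controls.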

[15] = qHTS assay to identify small molecule agonists of the AP-1 signaling pathway (AID 1159526; calls by dose curve)
[16] = molecular target: Bile acid receptor (Homo sapiens) (UniProt Q96RI1); experiment: qHTS assay to identify small molecule antagonists of the farnesoid-X-receptor (FXR) signaling pathway (AID 743217; active = well fitted inhibition curve with a large enough effect in the signal ratio in the repeat runs, not every such curve was filed as active; the % refers to the signal ratio)
Bile acid receptor (Homo sapiens), sequence (Q96RI1 whole entry, looked up): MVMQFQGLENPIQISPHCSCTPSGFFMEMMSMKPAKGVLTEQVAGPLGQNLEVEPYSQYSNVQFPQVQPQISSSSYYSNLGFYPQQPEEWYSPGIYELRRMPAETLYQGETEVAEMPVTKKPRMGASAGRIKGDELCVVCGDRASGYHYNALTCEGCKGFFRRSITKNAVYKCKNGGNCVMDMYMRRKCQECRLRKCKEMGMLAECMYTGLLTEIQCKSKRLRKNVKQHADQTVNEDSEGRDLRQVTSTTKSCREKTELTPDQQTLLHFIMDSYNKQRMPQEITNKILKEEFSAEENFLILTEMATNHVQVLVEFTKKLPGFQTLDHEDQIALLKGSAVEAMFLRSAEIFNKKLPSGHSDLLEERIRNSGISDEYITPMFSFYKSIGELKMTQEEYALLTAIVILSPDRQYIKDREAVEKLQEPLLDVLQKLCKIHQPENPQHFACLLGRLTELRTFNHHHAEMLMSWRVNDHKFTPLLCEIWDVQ
Procedure, shortened: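 Screen of the Tox21 10K library in quantitative HTS format using FXR-UAS-bla HEK 293T reporter cells. Agonist chenodeoxycholic acid, 50 uM final, added with compounds; 16 h incubation at 37 °C; beta-lactamase FRET fluorescence measured.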

[17] = molecular target: Bile acid receptor (Homo sapiens) (UniProt Q96RI1); experiment: qHTS assay to identify small molecule agonists of the farnesoid-X-receptor (FXR) signaling pathway (AID 743220; active = well fitted activation curve with a large enough effect in the signal ratio in the repeat runs, not every such curve was filed as active; the % refers to the signal ratio)
Procedure, shortened: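 FXR-UAS-bla HEK 293T cells carrying a UAS-driven beta-lactamase reporter were plated for 5 h at 37C/5% CO2, then exposed to DMSO-dissolved Tox21 10K compounds for 16 h at 37C. A LiveBLAzer B/G FRET substrate was loaded for 2 h at room temperature before fluorescence reading.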

[18] = qHTS assay to identify small molecule antagonists of the peroxisome proliferator-activated receptor delta (PPARd) signaling pathway - cell viability counter screen (AID 743213); note: nearly all actives have a fitted effect of over 50% in size
Procedure, shortened: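 In this counter screen, HEK293H cells carrying a UAS-beta-lactamase reporter are co-treated with test compounds and 300 nM L165041 (final) for 17 h at 37 C; cell viability is quantified by CellTiter-Glo luminescence.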

[19] = molecular target: Peroxisome proliferator-activated receptor delta (Homo sapiens) (UniProt Q03181); experiment: qHTS assay to identify small molecule agonists of the peroxisome proliferator-activated receptor delta (PPARd) signaling pathway (AID 743212; calls by dose curve)
Peroxisome proliferator-activated receptor delta (Homo sapiens), sequence (Q03181 whole entry, looked up): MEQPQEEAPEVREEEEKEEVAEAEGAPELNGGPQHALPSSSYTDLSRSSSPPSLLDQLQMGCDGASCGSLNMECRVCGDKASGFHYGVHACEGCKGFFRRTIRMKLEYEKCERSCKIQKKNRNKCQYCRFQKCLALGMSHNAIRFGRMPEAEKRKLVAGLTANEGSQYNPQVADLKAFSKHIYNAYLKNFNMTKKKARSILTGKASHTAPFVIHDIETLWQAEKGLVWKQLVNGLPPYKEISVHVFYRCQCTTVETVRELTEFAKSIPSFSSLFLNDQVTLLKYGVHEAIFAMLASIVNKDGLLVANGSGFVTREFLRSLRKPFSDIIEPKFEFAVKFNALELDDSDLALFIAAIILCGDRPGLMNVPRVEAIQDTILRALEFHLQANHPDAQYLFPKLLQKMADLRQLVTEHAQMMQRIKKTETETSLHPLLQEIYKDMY
Procedure, shortened: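 Read-out: beta-lactamase FRET fluorescence after 2 h room-temperature incubation with LiveBLAzer B/G substrate. Cells were HEK293H carrying a UAS-bla reporter for PPARd, treated at 37 C with DMSO-dissolved compounds.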

[20] = molecular target: Peroxisome proliferator-activated receptor delta (Homo sapiens) (UniProt Q03181); experiment: qHTS assay to identify small molecule antagonists of the peroxisome proliferator-activated receptor delta (PPARd) signaling pathway (AID 743215; active = well fitted inhibition curve with a large enough effect in the signal ratio in the repeat runs, not every such curve was filed as active; the % refers to the signal ratio;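 note: cells stimulated with agonist L165041 at 300 nM final during compound exposure; series mostly up to about 62 µM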)
Procedure, shortened: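 Plated HEK293H PPARd-bla cells rested 5 h at 37 C and 5% CO2. Compound, then agonist L165041 at 300 nM final, was added; 17 h at 37 C followed. Substrate loading, 2 h room temperature, fluorescence measured.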

Measured: Potency

O=C1CCCC1
inactive: [1] | [2] | [3] | [4] | [5] | [6] | [7] | [8] | [9] | [10] | [11] | [12] | [13] | [14] | [15]

CC(=O)OCCOC(C)=O
inactive: [1] | [2] | [3] | [4] | [5] | [6] | [7] | [8] | [9] | [10] | [11] | [12] | [13] | [14] | [15]

O=C(O)Cn1c(=O)n(Cc2ccc(Br)cc2F)c(=O)c2ccc(Cl)cc21
inactive: [1] | [16] | [2] | [17] | [3] | [4] | [6] | [7] | [8] | [9] | [10] | [11] | [12] | [13] | [14] | [15]

CCCCCCCCCCO
inactive: [1] | [16] | [2] | [17] | [3] | [4] | [6] | [7] | [8] | [9] | [10] | [11] | [12] | [13] | [14] | [15]

CCCCCCCC=O
inactive: [1] | [18] | [2] | [3] | [4] | [5] | [6] | [7] | [8] | [9] | [10] | [11] | [12] | [13] | [14] | [15]

CC1(C)NC(=O)NC1=O
inactive: [1] | [19] | [20] | [2] | [3] | [4] | [5] | [6] | [7] | [8] | [9] | [10] | [11] | [12] | [13] | [14] | [15]

O=S(=O)(O)c1ccccc1
inactive: [1] | [18] | [16] | [2] | [17] | [3] | [4] | [6] | [7] | [8] | [9] | [10] | [11] | [12] | [13] | [14] | [15]

Brc1ccc(Br)c(Br)c1
inactive: [1] | [18] | [2] | [3] | [4] | [5] | [6] | [7] | [8] | [9] | [10] | [11] | [12] | [13] | [14] | [15]

CCOCCOCCOCCO
inactive: [1] | [18] | [16] | [2] | [17] | [3] | [4] | [5] | [6] | [7] | [8] | [9] | [10] | [11] | [12] | [13] | [14] | [15]

CCOC(=O)c1ccc(N)cc1
inactive: [1] | [18] | [16] | [2] | [17] | [3] | [4] | [5] | [6] | [7] | [8] | [9] | [10] | [11] | [12] | [13] | [14] | [15]

CC(O)CC(C)(C)O (configuration not stated)
inactive: [1] | [2] | [3] | [4] | [5] | [6] | [7] | [8] | [9] | [10] | [11] | [12] | [13] | [14] | [15]

O=C(O)c1ccc(S(=O)(=O)N(Cl)Cl)cc1
inactive: [1] | [18] | [16] | [2] | [17] | [3] | [4] | [5] | [6] | [7] | [8] | [9] | [10] | [11] | [12] | [13] | [14] | [15]

From PubChem BioAssay (Tox21)
